High-throughput results as filed in PubChem BioAssay.
Most compounds without a hit are left out; they make up all but 4.3% or so of the library.
MLL AF4-AF9 inh = inhibitors of human MLL-AF4/AF9 interaction; inhibition, % at 10 µM; hit rate 0.47% among 350,000; AlphaScreen, biotin-AF4 peptide binding to FLAG-AF9; P42568;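 active = every replicate reaching a set inhibition limit, whatever the replicate mean, cut at about 25% in these data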;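 also: 0% = plate neutral control median and 100% = total signal loss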
SMARCA2 activ = activators of SMARCA2 function; MG213 cells, MMTV-luciferase reporter, dexamethasone, overnight; activation, % at 9.1 µM; hit rate 1% among 370,000; in the data active = activation above about 7.8%;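 also: 0% = vehicle wells and 100% = reference activator wells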
FGF22 binding-1 = shifts melting point of recombinant human FGF22; recombinant FGF22 thermal shift, SYPRO orange fluorescence; percent of sucrose octasulfate shift, DMSO zero; Q9HCT0; activity (Tm shift, normalised), % at 9.99 µM; hit rate 1.5% among 340,000;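 active = mean Tm shift, scaled 0 neutral to 100 positive control, at about 1.3% or above, every replicate too, limit read from the data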
Target sequence (Q9HCT0 whole entry, looked up): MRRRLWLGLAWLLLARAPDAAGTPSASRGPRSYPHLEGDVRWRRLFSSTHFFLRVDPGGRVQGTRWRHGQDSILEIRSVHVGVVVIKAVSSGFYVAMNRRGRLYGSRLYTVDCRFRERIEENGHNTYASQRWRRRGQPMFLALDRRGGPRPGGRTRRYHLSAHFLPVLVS
esBAF inh = SWI/SNF esBAF complex inhibition. mouse ES cells, Bmi1-luciferase knock-in reporter, 24 h; 100% = twice the neutral-well signal. reporter increase, % at 12.5 µM. hit rate 2% among 350,000; in the data active = activation above about 40%;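 also: 0% = median of the plate's neutral control wells and 100% = double that signal; a rise in the Bmi1 reporter signal indicates esBAF inhibition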
MITF TRPM1 HTS = increases MITF-driven TRPM1 promoter luciferase signal. SK-MEL-5 TRPM1-promoter luciferase, 24 h; % of positive control, neutral wells = 0. activation, % at 12.5 µM. hit rate 0.75% among 300,000;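 active = mean activation of at least 80% with every replicate also reaching 80%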;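 also: 0% = neutral control wells and 100% = parthenolide positive control wells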
Wnt bcat act = activators of Wnt/beta-catenin signaling. Wnt/beta-catenin reporter cell assay, activator, plate reader. activation, % at 9.35 µM. hit rate 1.2% among 300,000; in the data active = activation above about 30%, passing the limit was not always enough;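 also: 0% = neutral control wells and 100% = positive control wells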
FGF22 binding-2 = binders of human FGF22 by thermal shift. shares compounds with FGF22 binding-1. recombinant FGF22 thermal shift, SYPRO orange fluorescence. thermal shift activity, °C (ΔTm) at 38 µM. hit rate 2% among 1,000;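 active = fitted rise in melting shift crosses a set limit at or below the top valid dose tested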
TSA no protein = counter-screen for FGF22 binders: compound-only thermal shift, no protein; AC50, µM (highest dose often 38 µM); shares compounds with FGF22 binding-1; hit rate 2% among 1,000; compound-only SYPRO orange thermal shift counter-screen;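 active = rising signal whose fitted curve reaches the 0.54 level within the top valid dose, showing a melting point, actives reach about 13 µM in these data; inactive = the rest, including activity in the opposite direction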; also: value is where the raw curve crosses a fixed level and not half-maximal
AlphaScreen intf = AlphaScreen signal interference counter-screen hit; shares compounds with MLL AF4-AF9 inh; AC50, µM (titrated, usually from 12 µM), without a hit: at the top dose activity change, negative = inhibition; hit rate 45% among 530; signal luminescence; cut-off not given, nearly all actives have AC50 up to about 14 µM
SMARCA2 conf = SMARCA2 activation, confirmation screen; shares compounds with SMARCA2 activ; MG213 cells, MMTV-luciferase with dexamethasone, luminescence, overnight; MG213 cells expressing E1A, Rb sequestered; DMSO wells 0%, reference activator 100%; activation, % at 9.1 µM; hit rate 30% among 3,500; AID 652260;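 active = activation above its plate's cutoff, the mean activation of tested wells plus 3 SD, cut at about 7.9% in these data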
GAL4-VP16 Luc = activates GAL4-VP16 luciferase, flagging SMARCA2 activator hits | AID 686939 | HEK293 GAL4-VP16 pG5luc reporter, luciferase luminescence; scaled: DMSO wells 0%, SAHA wells 100% | hit rate 41% among 3,500 | shares compounds with SMARCA2 activ | activation, % at 9.1 µM;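 active = activation above the solvent-only control well mean plus 3 SD, averaged across control plates, cut at about 5.2% in these data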
* marks the source's active call; other numbers are inactive results; i = inactive; u = inconclusive; x = no result shown.

SMILES	MLL AF4-AF9 inh	SMARCA2 activ	FGF22 binding-1	esBAF inh	MITF TRPM1 HTS	Wnt bcat act	AlphaScreen intf	others
O=c1oc(-c2ccc(O)c(O)c2)cc2cc(O)cc(O)c12	4	11*	1.5*	38	60	7	x	FGF22 binding-2=-0.15;TSA no protein=i;SMARCA2 conf=12*;GAL4-VP16 Luc=8.3*
CC(C)n1ncc2c(C(=O)Nc3ccc(S(N)(=O)=O)cc3)cc(C3CC3)nc21	u	-2	0	0	-8	-6	-14%
Cc1ccc(S(=O)(=O)Nc2ccc3c(c2)C(=O)N([C@H](C)CO)C[C@H](C)[C@H](CN(C)Cc2ccc4c(c2)OCO4)OCCCC[C@@H](C)O3)cc1	-2	x	0	0	x	x	x
Cc1ccc(S(=O)(=O)Nc2ccc3c(c2)CC(=O)N([C@H](C)CO)C[C@@H](C)[C@H](CN(C)C(=O)NC2CCCCC2)O3)cc1	-1	x	0	-2	x	x	x
CCOc1ccc(Nc2nc(NCC3CCCO3)c3ccccc3n2)cc1 (stereo not drawn)	28*	-4	43	x	-6	-2	-11%
C[C@@H]1CCCCO[C@H](CN(C)Cc2ccccc2)[C@H](C)CN([C@@H](C)CO)C(=O)c2cc(NC(=O)CCC(F)(F)F)ccc2O1	x	x	x	-2	x	x	x
Oc1ccc(C=NNC(=S)Nc2ccccc2)nc1	4	-6	1.5*	x	x	15	x	FGF22 binding-2=0.039;TSA no protein=i
C[C@H](CO)N1C[C@H](C)[C@H](CN(C)C(=O)Nc2cccc3ccccc23)Oc2ccc(NS(=O)(=O)c3cccs3)cc2C1=O	0	x	0	0	x	x	x
COc1ccc(CN2CCC(N(CCc3ccccc3)Cc3ccccc3)CC2)c(OC)c1	30*	-2	1	-4	5	-21	-21%
O=C(N/N=C/c1c(O)ccc2ccccc12)c1ccc[n+](CCO)c1	82*	1	0	x	-3	1	0.61µM*
Cc1ccc(C(=O)N/N=C/C=C/c2ccccc2)cc1	-1	3	0	x	20	x	x
Cn1c(SCC(=O)N2c3ccccc3Sc3ccc(Cl)cc32)nnc1-c1ccco1	u	-2	x	2	-7	-4	-2%
Cc1cccc(NC(=S)NCCC(C)C)c1	x	2	x	x	-12	x	x
Cc1cnc(NC(=O)C2CCCO2)s1 (stereo not drawn)	5	4	0	-7	14	2	x
CCN1CCN(Cc2ccc(NC(=O)c3cc(NC(=O)c4nccnc4N)cc(OC)c3)cc2C(F)(F)F)CC1	u	4	0	-3	-72	-3	-22%
COc1ccc(C(=O)Nc2ccc3ccccc3c2)cc1	-4	4	0	-48	-7	8	x
Oc1ccc(-c2nc3ccccc3s2)c(O)c1	-15	14*	1.3*	x	56	58*	x	FGF22 binding-2=0.22;TSA no protein=i;SMARCA2 conf=6;GAL4-VP16 Luc=10*
CCC(C)NC(=O)c1ccccc1-c1ccccc1C(=O)NC(C)CC (stereo not drawn)	-1	6	0	2	-11	-1	x
Nc1ccccc1NC1CCCCC1	33*	2	0	x	8	1	10µM*
